In the library only some 0.86% were active in any assay of this set; here they are far more common.
GLS inhibitor: qHTS for Inhibitors of Glutaminase (GLS); Glutaminase kidney isoform, mitochondrial (Homo sapiens), O94925; GLS enzymatic activity, qHTS titration; Potency, µM (series often up to 45.5 µM), inactives show top-dose activity change, negative = inhibition, hits mostly inhibitors; hit rate 0.21% among 410,000
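Coupled fluorescence readout: glutamate oxidase/HRP/Amplex Red detect glutamate formed by hKGA from L-glutamine (1 mM solution added). Buffer 45 mM KH2PO4 pH 8.2, 0.02% Tween-20; reads at t0 and 30 min RT.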
APE1 inh-1: qHTS Assay for Inhibitors of the Human Apurinic/apyrimidinic Endonuclease 1 (APE1) | recombinant APE1, TAMRA/BHQ-2 abasic DNA cleavage fluorescence | Potency, µM (highest dose often 65.8 µM), without a hit: top-dose activity change, negative = inhibition, most hits filed as inhibitors | hit rate 0.35% among 350,000 | AID 2517, 2012;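 further: plate controls were vehicle for no effect and reference inhibitor for full effect; nearly all actives have a fitted effect of over 55% in size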
Target sequence (P27695 whole entry, looked up): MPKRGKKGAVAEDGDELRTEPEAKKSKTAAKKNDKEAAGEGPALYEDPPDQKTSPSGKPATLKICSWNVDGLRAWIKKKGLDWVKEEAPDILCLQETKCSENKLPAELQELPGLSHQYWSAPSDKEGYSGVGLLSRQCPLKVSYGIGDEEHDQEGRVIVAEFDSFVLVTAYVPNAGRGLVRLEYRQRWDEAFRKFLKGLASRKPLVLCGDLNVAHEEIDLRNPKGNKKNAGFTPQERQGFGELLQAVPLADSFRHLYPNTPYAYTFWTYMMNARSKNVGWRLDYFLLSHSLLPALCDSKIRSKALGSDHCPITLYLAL
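Kinetic fluorescence read (525 ex/598 em nm, three reads 60 s apart) of AP-site incision; signal = third minus first read. Enzyme 0.75 nM, dual-labelled THF duplex 50 nM, compound preincubation 15 min RT.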
FEN1 inh: qHTS Assay for the Inhibitors of Human Flap endonuclease 1 (FEN1); Recombinant FEN1 flap cleavage, fluorescence, 15 min; Potency, µM (top dose mostly 114 µM), for inactives: at the highest dose activity change, negative = inhibition, most hits filed as inhibitors; hit rate 0.35% among 390,000; AID 588795, 2011; further: nearly all actives have a fitted effect of over 65% in size
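Reaction started by adding substrate (50 nM final) to 10 nM enzyme after 15 min room-temperature compound preincubation. Reads at 0 and 15 min, with data normalized and fitted to a four-parameter Hill equation.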
BLM helicase inh: qHTS Assay for Inhibitors of Bloom's syndrome helicase (BLM). hit rate 0.2% among 350,000. recombinant BLM DNA unwinding, fluorescence dequenching. Potency, µM (series often up to 56.1 µM), for the others: at the highest dose activity change, negative = inhibition, hits mostly inhibitors. AID 2528, 2010;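 further: plate controls were vehicle for no effect and no enzyme for full effect; nearly all actives have a fitted effect of over 35% in size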
RECQ1 inh: qHTS Assay for Inhibitors of RecQ-Like Dna Helicase 1 (RECQ1) | RECQ1 DNA unwinding, red fluorescence kinetic read | ATP-dependent DNA helicase Q1 (Homo sapiens), P46063 | Potency, µM (series often up to 57.3 µM), without a hit: at the top dose activity, negative = inhibition, usual class: inhibitors | hit rate 0.54% among 240,000;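 further: plate controls were vehicle for no effect and no enzyme for full effect; nearly all actives have a fitted effect of over 30% in size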
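RECQ1T1 50 nM; forked duplex (20 bp + 30-nt ss tails) 200 nM, ATP 2 mM final; pH 8.0, 2 mM MgCl2, 2.5 ug/ml poly(dI-dC); 15 min compound preincubation; discontinuous kinetic read over 2 h at RT.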
PGK inhibitor: qHTS Assay to Find Inhibitors of Phosphoglycerate Kinase | Potency, µM (doses to about 57.5 µM), without a hit: at the highest dose activity change, negative = inhibition, most hits filed as inhibitors | PGK/GAPDH coupled, Kinase-Glo luminescence, 60 min | Phosphoglycerate kinase, glycosomal (Trypanosoma brucei brucei), P07378 | hit rate 0.043% among 380,000; further: nearly all actives have a fitted effect of over 60% in size
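Recombinant glycosomal PGK reaction used 1,3-bisphosphoglycerate generated in-well by GAPDH (100nM final) in 100mM TEA pH 7.6, 5mM MgCl2, 0.01% Tween-20. After 60 minutes at room temperature, ATP was read by Kinase-Glo Plus luminescence end-point.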
DNA dye displace: Counterscreen for APE1 Inhibitors: Fluorescent Dye Displacement Assay. DNA fluorescent dye displacement counterscreen, fluorescence. Potency, µM (highest dose often 28.5 µM), for inactives: at the highest dose activity change, negative = inhibition, most hits filed as inhibitors. hit rate 7% among 480. shares compounds with APE1 inh-1;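 further: loss of thiazole orange fluorescence as the dye is displaced from duplex DNA; 0% = ThO with dsDNA and no compound and -100% = ThO without dsDNA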
EndoIV counter: Counterscreen for APE1 Inhibitors: qHTS Assay for Inhibitors of Endonuclease IV | Potency, µM (series often up to 27.1 µM), inactives show at the highest dose activity change, negative = inhibition, most hits filed as inhibitors | shares compounds with APE1 inh-1 | E. coli Endo IV, fluorogenic AP-site DNA cleavage | hit rate 4% among 560;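 further: plate controls were uninhibited enzyme wells for no effect and no enzyme buffer wells for full effect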
APE1 inh-2: Confirmation qHTS Assay for Inhibitors of the Human Apurinic/apyrimidinic Endonuclease 1 (APE1); hit rate 44% among 750; AID 2572, 2010; purified APE1, fluorogenic abasic-site DNA cleavage; shares compounds with APE1 inh-1; Potency, µM (titrated, usually from 57.1 µM), without a hit: at the top dose activity change, negative = inhibition, actives largely listed as inhibitors; further: nearly all actives have a fitted effect of over 30% in size
APE1 FP inh: qHTS FP-Based Assay for Inhibitors of the Human Apurinic/apyrimidinic Endonuclease 1 (APE1). APE1 binding to TAMRA-labelled double-stranded DNA, fluorescence polarization displacement. shares compounds with APE1 inh-1. Potency, µM (series often up to 28.5 µM), without a hit: at the highest dose activity, negative = inhibition, actives largely listed as inhibitors. hit rate 7% among 480
* hit, by the source's call; ! = not confirmed by another sample; [ ] = dose if it differs, or a comment. The call rests on the fitted dose curve; in most records, active means well fitted curve in the direction sought with a large enough effect; inconclusive means small, poorly fitted or top-dose-only effect, or another doubt; inactive means no such curve, though single readings can be large; an effect the other way counts as inactive or inconclusive. Unless noted, on the % scale 0 is the no-effect control and ±100 the full control effect; potency means the concentration at half of the fitted maximal effect.

How did CCOC(=O)[C@H](CCc1ccccc1)N[C@@H](C)C(=O)N1CCC[C@H]1C(=O)O do in these assays?
GLS inhibitor: 1%; APE1 inh-1: 0.063µM*!; FEN1 inh: 11%; BLM helicase inh: -9%; RECQ1 inh: -7%; PGK inhibitor: 0%; DNA dye displace: -2%[57.1 µM]; EndoIV counter: 25%[57.1 µM]; APE1 inh-2: 6%; APE1 FP inh: 5%[57.1 µM]

Results for COCc1cc(O)c(O)c(O)c1-c1c(COC)cc(O)c(O)c1O ?
APE1 inh-1: 0.18µM*; FEN1 inh: 1.6µM*; BLM helicase inh: -2%; RECQ1 inh: 1µM*; DNA dye displace: 7%[57.1 µM]; EndoIV counter: 144%[57.1 µM]; APE1 inh-2: 0.32µM*; APE1 FP inh: 6%[57.1 µM]

What do the screens show for `O=C(CNS(=O)(=O)c1ccc([N+](=O)[O-])cc1)N/N=C\c1ccc(O)cc1`?
GLS inhibitor: 19%; APE1 inh-1: 4%; FEN1 inh: 18%; BLM helicase inh: -3%

How did Cc1ccc2nc(Cl)c(C3CC(c4ccco4)=NN3C(=O)CCCC(=O)O)cc2c1 (stereo unspecified) do in these assays?
GLS inhibitor: -4%; APE1 inh-1: -8%; FEN1 inh: -13%; BLM helicase inh: 0%; RECQ1 inh: -7%; PGK inhibitor: 1%

What do the screens show for `Cc1cc(C)n2nc(C(=O)OCC(=O)c3cc(C)n(CC4CCCO4)c3C)nc2n1` (stereo unspecified)?
GLS inhibitor: -5%; APE1 inh-1: -4%; FEN1 inh: 3%; BLM helicase inh: -5%; RECQ1 inh: 7%; PGK inhibitor: inactive

What do the screens show for `Cc1ccccc1CSc1cn(CC(=O)N2CCCC2)c2ccccc12`?
GLS inhibitor: 5%; FEN1 inh: -19%; BLM helicase inh: -2%; PGK inhibitor: -7%

How did CC(=O)N1CCC(C(=O)Nc2ccccc2)(N(Cc2ccccc2)C(=O)c2cccnc2)CC1 do in these assays?
GLS inhibitor: -2%; APE1 inh-1: inconclusive; FEN1 inh: -10%; BLM helicase inh: -2%; RECQ1 inh: inactive; PGK inhibitor: -10%; DNA dye displace: -12%; EndoIV counter: -4%; APE1 inh-2: -5%[24.4 µM]; APE1 FP inh: inconclusive
